Measurements published in PubChem BioAssay (NCATS).
Results filed as inconclusive are left out. Entries that show only a call come without a potency. Calls of active or inactive are those of the source. The call rests on the fitted dose curve; in most records, active means well fitted inhibition curve with a large enough effect; inconclusive means small, poorly fitted or top-dose-only effect; inactive means flat fitted curve, though single readings scatter.

Assays:
Assay in all cases: qHTS profiling for inhibitors of Plasmodium falciparum proliferation (AID 504749); further: nearly all actives have a fitted effect of over 60% in size
Settings in all cases: P. falciparum in erythrocytes, SYBR Green DNA, 72 h; series mostly up to 28.7 µM
[1] = system: 7G8
Method in brief: (§1)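 Fluorescence of SYBR Green-bound parasite DNA, read at 485/535 nm, served as the growth measure. Infected erythrocytes were cultured with compound 72 h; artemisinin (0.29 uM) and DMSO wells defined the normalization range.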

[2] = system: CP192
Method in brief: as §1

[3] = system: CP201
Method in brief: as §1

[4] = system: CP215
Method in brief: as §1

[5] = system: CP247
Method in brief: as §1

[6] = system: CP260
Method in brief: as §1

[7] = system: CP266
Method in brief: as §1

[8] = system: CP291
Method in brief: as §1

[9] = system: CP297
Method in brief: as §1

[10] = system: CP315
Method in brief: as §1

[11] = system: CP325
Method in brief: as §1

[12] = system: CP335
Method in brief: as §1

[13] = system: DIV14
Method in brief: as §1

[14] = system: DIV30
Method in brief: as §1

[15] = system: ECU
Method in brief: as §1

[16] = system: GB4
Method in brief: as §1

[17] = system: ICS
Method in brief: as §1

[18] = system: P93_24
Method in brief: as §1

[19] = system: PC26
Method in brief: as §1

[20] = system: PC49
Method in brief: as §1
Potency means the concentration at half of the fitted maximal effect.

| SMILES | Potency [1] | Potency [2] | Potency [3] | Potency [4] | Potency [5] | Potency [6] | Potency [7] | Potency [8] | Potency [9] | Potency [10] | Potency [11] | Potency [12] | Potency [13] | Potency [14] | Potency [15] | Potency [16] | Potency [17] | Potency [18] | Potency [19] | Potency [20] |
| --- | --- | --- | --- | --- | --- | --- | --- | --- | --- | --- | --- | --- | --- | --- | --- | --- | --- | --- | --- | --- |
| C[C@]12CC[C@@H]3c4ccc(O)cc4CC[C@H]3[C@@H]1C[C@H](O)C2O (stereo partly specified) | inactive | inactive | inactive | inactive | inactive | inactive | inactive | inactive | inactive | inactive | inactive | inactive | inactive | inactive | inactive | inactive | inactive | inactive | inactive | inactive |
| Cc1ccc(S(=O)(=O)NC(=O)NC(C)Cc2ccccc2)cc1 (stereo unspecified) | inactive | inactive | inactive | inactive | inactive | inactive | inactive | inactive | inactive | inactive | inactive | inactive | inactive | inactive | inactive | inactive | inactive | inactive | inactive | inactive |
| CC[C@@H](C)C(N)C(=O)O (stereo partly specified) | inactive | inactive | inactive | inactive | inactive | inactive | inactive | inactive | inactive | inactive | inactive | inactive | inactive | inactive | inactive | inactive | inactive | inactive | inactive | inactive |
| O=C1CC[C@H](C(=O)N[C@@H]2C[C@H]2c2ccccc2)N1 | inactive | inactive | inactive | inactive | inactive | inactive | inactive | inactive | inactive | inactive | inactive | inactive | inactive | inactive | inactive | inactive | inactive | inactive | inactive | inactive |
| CO/N=C(/C(=O)N[C@@H]1C(=O)N2C(C(=O)O)=C(CSc3nc(C)c(CC(=O)O)s3)CS[C@H]12)c1csc(N)n1 | inactive | inactive | inactive | inactive | inactive | inactive | inactive | inactive | inactive | inactive | inactive | inactive | inactive | inactive | inactive | inactive | inactive | inactive | inactive | inactive |
| C=C1[C@@H]2CC[C@H](C2)C1(C)C | inactive | inactive | inactive | inactive | inactive | inactive | inactive | inactive | inactive | inactive | inactive | inactive | inactive | inactive | inactive | inactive | inactive | inactive | inactive | inactive |
| CC(O)C1CCC2C3CCC4CC(O)CCC4(C)C3CCC12C (stereo unspecified) | inactive | inactive | inactive | inactive | inactive | inactive | inactive | inactive | inactive | inactive | inactive | inactive | inactive | inactive | inactive | inactive | inactive | inactive | inactive | inactive |
| CC(=O)NC1[C@H](O)C[C@@](O)(C(=O)O)O[C@H]1[C@H](O)[C@H](O)CO (stereo partly specified) | inactive | inactive | inactive | inactive | inactive | inactive | inactive | inactive | inactive | inactive | inactive | inactive | inactive | inactive | inactive | inactive | inactive | inactive | inactive | inactive |
| CCCC[C@H](O)c1ccccc1 | inactive | inactive | inactive | inactive | inactive | inactive | inactive | inactive | inactive | inactive | inactive | inactive | inactive | inactive | inactive | inactive | inactive | inactive | inactive | inactive |
| NC(C(=O)O)c1ccc(O)cc1 (stereo unspecified) | inactive | inactive | inactive | inactive | inactive | inactive | inactive | inactive | inactive | inactive | inactive | inactive | inactive | inactive | inactive | inactive | inactive | inactive | inactive | inactive |
| C[C@@H]1C(SC2Cn3cnc[n+]3C2)=C(C(=O)[O-])N2C(=O)[C@H]([C@@H](C)O)[C@@H]12 (stereo partly specified) | inactive | inactive | inactive | inactive | inactive | inactive | inactive | inactive | inactive | inactive | inactive | inactive | inactive | inactive | inactive | inactive | inactive | inactive | inactive | inactive |
| CCN(CC)C(=O)Nc1ccc(OC[C@H](O)CNC(C)(C)C)c(C(C)=O)c1 | inactive | inactive | inactive | inactive | inactive | inactive | inactive | inactive | inactive | inactive | inactive | inactive | inactive | inactive | inactive | inactive | inactive | inactive | inactive | inactive |
| O=C(O)CC(O)CC(O)/C=C/c1c(C2CC2)nc2ccccc2c1-c1ccc(F)cc1 (stereo unspecified) | inactive | inactive | inactive | inactive | inactive | inactive | inactive | inactive | inactive | inactive | inactive | inactive | inactive | inactive | inactive | inactive | inactive | inactive | inactive | inactive |
| CC(=O)OCC(=O)[C@@]1(O)CCC2C3CCC4=CC(=O)C=CC4(C)C3C(O)C[C@]21C (stereo partly specified) | inactive | inactive | inactive | inactive | inactive | inactive | inactive | inactive | inactive | inactive | inactive | inactive | inactive | inactive | inactive | inactive | inactive | inactive | inactive | inactive |
| COc1cccc(OC)c1C(=O)NC1C(=O)N2C1SC(C)(C)C2C(=O)O (stereo unspecified) | inactive | inactive | inactive | inactive | inactive | inactive | inactive | inactive | inactive | inactive | inactive | inactive | inactive | inactive | inactive | inactive | inactive | inactive | inactive | inactive |
| CNC1C(O)C(OC2C(N)CC(N)C(OC3OC(CN)=CCC3N)C2O)OCC1(C)O (stereo unspecified) | inactive | inactive | inactive | inactive | inactive | inactive | inactive | inactive | inactive | inactive | inactive | inactive | inactive | inactive | inactive | inactive | inactive | inactive | inactive | inactive |
| OCC1O[C@H](Oc2ccc(O)cc2)C(O)C(O)C1O (stereo partly specified) | inactive | inactive | inactive | inactive | inactive | inactive | inactive | inactive | inactive | inactive | inactive | inactive | inactive | inactive |  | inactive | inactive |  | inactive | inactive |
| C=C[C@H]1CN2CCC1C[C@H]2[C@H](O)c1ccnc2ccc(OC)cc12 (stereo partly specified) | 224 nM (active) | 1.69 µM (active) | 2.13 µM (active) | 1200 nM (active) | 1260 nM (active) | 708 nM (active) | 1.9 µM (active) | 1200 nM (active) | 1690 nM (active) | 1.69 µM (active) | 1200 nM (active) | 849 nM (active) | 757 nM (active) | 953 nM (active) | 251 nM (active) | 301 nM (active) | 282 nM (active) | 1000 nM (active) | 601 nM (active) | 1.26 µM (active) |
| CC[C@@]1(O)C[C@H](O[C@H]2C[C@@H](N(C)C)[C@@H](O[C@H]3C[C@@H](O)[C@@H](O[C@H]4CCC(=O)[C@@H](C)O4)[C@@H](C)O3)[C@@H](C)O2)c2c(cc3c(c2O)C(=O)c2c(O)cccc2C3=O)[C@H]1C(=O)OC | 39.8 nM (active) | 1.07 µM (active) | 1.51 µM (active) | 849 nM (active) | 251 nM (active) | 39.8 nM (active) | 1.2 µM (active) | 849 nM (active) | 953 nM (active) | 1.35 µM (active) | 849 nM (active) | 169 nM (active) | 379 nM (active) | 953 nM (active) | 355 nM (active) | 601 nM (active) | 44.7 nM (active) | 316 nM (active) | 1200 nM (active) |  |
| CCCCCCCCCCCC(=O)OCC(O)C1OCC(O)C1O (stereo unspecified) | inactive | inactive | inactive | inactive | inactive | inactive | inactive | inactive | inactive | inactive | inactive | inactive | inactive | inactive | inactive | inactive | inactive | inactive | inactive | inactive |
| CCC(C(=O)O)C1OC(C(C)C(O)C(C)C(=O)C(CC)C2OC3(C=CC(O)C4(CCC(C)(C5CCC(O)(CC)C(C)O5)O4)O3)C(C)CC2C)C(C)CC1C (stereo unspecified) | 79.4 nM (active) | 0.169 µM (active) | 0.0953 µM (active) | 60.1 nM (active) | 112 nM (active) | 112 nM (active) | 0.151 µM (active) | 60.1 nM (active) | 135 nM (active) | 0.0338 µM (active) | 84.9 nM (active) | 42.6 nM (active) | 95.3 nM (active) | 67.5 nM (active) | 178 nM (active) | 53.6 nM (active) | 89.1 nM (active) | 178 nM (active) | 75.7 nM (active) | 0.251 µM (active) |
| CN1[C@@H]2CC[C@@H]1CC(OC(=O)[C@H](CO)c1ccccc1)C2 (stereo partly specified) | inactive | inactive | inactive | inactive | inactive | inactive | inactive | inactive | inactive | inactive | inactive | inactive | inactive | inactive | inactive | inactive | inactive | inactive | inactive |  |
